# Sampled rows, rich in hits. Any-hit rate of the full collection: about 7.5%.
# Luc counter: Counterscreen for Luciferase (Kinase-Glo TM) Inhibition; Kinase-Glo luciferase, ATP luminescence, 8 min; Potency, µM (titrated, usually from 38.3 µM), for the others: top-dose activity change, negative = inhibition, usual class: inhibitors; 0.28% of 200,000 active; also: % is scaled to controls: 0 for no effect and ±100 for the full control effect; nearly all actives have a fitted effect of over 60% in size
#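 Kinase-Glo luciferase light output from ATP and luciferin was measured with 10 uM ATP, within the enzyme's linear range. Buffer: 50 mM imidazole pH 7.2, 50 mM KCl, 7 mM MgCl2, 0.01% Tween 20, 0.05% BSA; luminescence read after 8 min at ambient temperature.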
# FLuc counter: qHTS profiling assay for firefly luciferase inhibitor/activator using purifed enzyme and Km concentrations of substrates (counterscreen for miR-21 project). Luciferin 4-monooxygenase (Photinus pyralis), P08659. purified FLuc, Km substrates, luminescence inhibition. Potency, µM (titrated, usually from 57.5 µM), inactives show at the top dose activity change, negative = inhibition, hits mostly inhibitors. 6.9% of 360,000 active;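 also: plate controls were vehicle for no effect and reference inhibitor for full effect; nearly all actives have a fitted effect of over 55% in size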
# Target sequence (P08659 whole entry, looked up): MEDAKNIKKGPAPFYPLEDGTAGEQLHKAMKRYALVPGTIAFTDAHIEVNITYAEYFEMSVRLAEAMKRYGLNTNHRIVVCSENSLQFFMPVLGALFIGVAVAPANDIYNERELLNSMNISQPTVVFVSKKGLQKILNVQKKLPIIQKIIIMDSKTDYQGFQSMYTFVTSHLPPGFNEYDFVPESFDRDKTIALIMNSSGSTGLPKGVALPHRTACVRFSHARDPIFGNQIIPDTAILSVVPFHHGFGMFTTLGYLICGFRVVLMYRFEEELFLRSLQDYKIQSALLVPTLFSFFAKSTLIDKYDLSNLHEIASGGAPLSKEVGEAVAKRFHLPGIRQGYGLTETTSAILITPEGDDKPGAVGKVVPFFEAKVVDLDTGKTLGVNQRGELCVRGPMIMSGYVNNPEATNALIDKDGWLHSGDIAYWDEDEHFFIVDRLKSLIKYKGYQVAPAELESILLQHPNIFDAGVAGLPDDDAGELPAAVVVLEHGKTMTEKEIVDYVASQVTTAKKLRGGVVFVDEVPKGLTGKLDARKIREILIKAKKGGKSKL
#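 Purified P. pyralis luciferase (10nM final) with 10uM D-luciferin and 10uM ATP (Km levels) in 50mM Tris acetate pH 7.5, 10mM Mg acetate, 0.01% Tween-20, 0.05% BSA; qHTS 6-point titration, ~60 µM downward; luminescence read.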
# ELG1 genotoxic: qHTS screen for small molecules that induce genotoxicity in human embryonic kidney (HEK293T) cells expressing luciferase-tagged ELG1; AID 504466, 2011; Potency, µM (top dose mostly 46 µM), without a hit: at the top dose activity change, positive = activation, actives largely listed as activators; HEK293T ELG1-luciferase reporter, luminescence, 16 h; 1.3% of 330,000 active; also: % of control where 0% means no effect; nearly all actives have a fitted effect of over 60% in size
#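 HEK293T cells expressing luciferase-tagged ELG1 were treated with compound or DMSO for 16 hr at 37°C. Luciferase activity was then read after 30 min with ONE-Glo at room temperature; rising signal flags genetic stress.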
# SMN2 splice up: qHTS Assay for Enhancers of SMN2 Splice Variant Expression; 2.8% of 210,000 active; Potency, µM (doses to about 46.1 µM), without a hit: at the top dose activity change, positive = activation, hits mostly activators; HEK293 SMN2-luciferase splicing reporter, luminescence, 30-36 h; also: % of control where 0% means no effect; nearly all actives have a fitted effect of over 55% in size
#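 qHTS luciferase splicing reporter: luminescence rises when SMN2 exon 7 is included in transfected HEK293 cells. Compound exposure lasted 30-36 h at 37C, with 4.5 mM final sodium butyrate as control, followed by a ONE-Glo read.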
# NPC1 prom act: qHTS Assay for NPC1 Promoter Activators. 2.4% of 320,000 active. Potency, µM (titrated, usually from 9.22 µM), for inactives: at the top dose activation, usual class: activators. AID 485313, 2010. Huh7 NPC1 promoter luciferase reporter, 24 h; also: % of control where 0% means no effect; nearly all actives have a fitted effect of over 60% in size
#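 Luminescence from an NPC1 promoter-driven luciferase reporter in stably transfected Huh7 cells was measured after 24 h compound treatment at 37 °C, followed by 10 min ambient incubation with luciferase detection reagent.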
# Rab9 promoter act: qHTS Assay for Rab9 Promoter Activators; Huh7 Rab9 promoter-luciferase reporter, luminescence, 24 h; Potency, µM (doses to about 9.22 µM), for the others: at the highest dose activation, negative = inhibition, usual class: activators; 2.8% of 320,000 active; also: % of control where 0% means no effect; nearly all actives have a fitted effect of over 60% in size
#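 Promoter activation is measured as luciferase luminescence in Huh7 cells stably transfected with a Rab9 promoter–luciferase construct, following 24 h compound exposure at 37 °C and 10 min reagent incubation at ambient temperature.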
# * marks the source's active call; other numbers are inactive results; ? = inconclusive; nt = not tested or not shown; ! = a repeat was not active; [ ] = dose if it differs, or a comment. Calls follow the shape of the dose curve; as a rule, active = well fitted curve in the direction sought with a large enough effect; inconclusive = small, poorly fitted or top-dose-only effect, or another doubt; inactive = no such curve, though single readings can be large; an effect the other way counts as inactive or inconclusive. Potency is read from the fitted curve at half-maximal effect.
SMILES,Luc counter,FLuc counter,ELG1 genotoxic,SMN2 splice up,NPC1 prom act,Rab9 promoter act
O=C(OCCOc1ccccc1Cl)c1ccc(-n2cnnn2)cc1,-4.3%,21.3µM*,3.6%,0.8%,0.9%,5.8%
O=c1c(=NNc2ccccc2Cl)c(=O)c2ccccc12,6.31µM*,0.0757µM*,?,-14.7%,3.16µM*,?
CCOC(=O)c1c(C)c(C(=O)NCCOC)c(C)n1CC,-2.9%,1.0%,-1.0%,-1.9%,-1.8%,-5.9%
C(=N\Nc1nc(Nc2ccccc2)nc(N2CCOCC2)n1)/c1c[nH]c2ccccc12,-0.8%,4.26µM*,-8.3%,5.6%,-1.1%,-2.7%
CCCCNC(=O)C1CCC(CNS(=O)(=O)c2ccc(Cl)cc2)CC1 (stereo unspecified),nt,-5.1%,nt,nt,nt,nt
O=C(O)c1cc(-c2ccc(-c3ccccc3)cc2)nc2cc3ccccc3cc12,-4.4%[7.66 µM],nt,nt,-1.3%[9.22 µM],nt,nt
CCC(C)NS(=O)(=O)c1ccc(NC(=O)c2cccs2)cc1 (stereo unspecified),-1.9%,-1.1%,-2.3%,nt,-8.3%,-2.3%
Cn1c(NC(=O)CCc2ccccc2)cc(=O)n(C)c1=O,-5.5%,13.5µM*,16.4µM*,?,?,2.82µM*
Cc1ccnc(Nc2nc(-c3ccccc3)cs2)c1,nt,1.07µM*,?,nt,1.41µM*,?
N#C/C(=C\c1ccc(Br)cc1)c1nc(-c2cc3cc(Br)ccc3oc2=O)cs1,nt,-5.5%,nt,0.6%,nt,nt
Cc1ccc(CN2C(=NC(=O)CCC(=O)O)SC3CS(=O)(=O)CC32)cc1 (stereo unspecified),nt,0.7%,2.7%,nt,-2.2%,-0.6%
O=C(Nc1ccc(Cl)cc1-c1nc2ccccc2s1)c1ccco1,nt,-9.8%,0.0%,nt,8.9%,-3.6%
COc1ccc2nc(SCC(C)=O)c(C#N)cc2c1,-5.2%,1.07µM*,2.06µM*,2µM*,?,1µM*
N#C/C(=C(/O)c1ccc2c(c1)OCO2)c1nc2cc(C(F)(F)F)ccc2s1,nt,16.9µM*,-8.1%,nt,-5.2%,-3.0%
CCCCN(CCCC)CCCNC(=O)c1ccc2nc(N3CCCCC3)sc2c1,nt,3.8%,nt,15.0%,nt,nt
O=C(O)CCc1ccc(-c2ccc(Cl)cc2)n1-c1cccc(C(F)(F)F)c1,nt,?,nt,-9.4%,nt,nt
O=C(Nc1ccc(OC(F)(F)F)cc1)Nc1cccc([N+](=O)[O-])c1,nt,23.9µM*,3.5%,nt,-10.2%,-29.9%
COc1ccc(NC(=O)C2CCN(S(=O)(=O)c3ccc4c(c3)CCCC(=O)N4)CC2)c(OC)c1,nt,-8.1%,nt,nt,nt,nt
COc1ccccc1OCC(=O)NNc1c2ccccc2nc2ccccc12,nt,?,-17.1%,nt,-27.6%,-33.9%
Cc1ccc(-c2nc(COC(=O)C3=NN(c4ccccc4)C(=O)CC3)cs2)cc1,nt,?,9.2%,nt,11.0%,28.9%
Cc1ccc(NC(=O)C2CCCN(c3ncnc4c3nc3n4CCCCC3)C2)c(Br)c1 (stereo unspecified),nt,3.5%,nt,nt,nt,nt
CCOC(=O)C1CCCN(C(=O)c2cc(-c3ccc(C)cc3)nc3ccccc23)C1 (stereo unspecified),-5.9%,4.78µM*,0.2%,-36.8%,13.5%,16.1%
O=C(Nc1ccc(OCC(=O)N2CCC(Cc3ccccc3)CC2)cc1)c1ccco1,1.0%,26.9µM*,-0.9%,-12.0%,1.7%,-5.9%
Cc1ccc(OCCCC(=O)Nc2sc3c(c2C(N)=O)CCCC3)cc1,nt,?,nt,-18.1%,nt,nt
CCOC(=O)c1sc(NC(=O)c2c(C)nn(Cc3ccccc3)c2C)cc1C,-0.7%,21.3µM*,-25.2%,-12.1%,0.9%,-8.1%
SMILES,Luc counter,FLuc counter,ELG1 genotoxic,SMN2 splice up,NPC1 prom act,Rab9 promoter act
COc1ccc(/C=C/C(=O)c2ccccc2O)cc1CN1CCOCC1,-1.8%,-3.0%,-9.2%,-11.6%,-2.9%,1.7%
CN(C)c1ccc(N=Nc2ccc(S(=O)(=O)O)cc2)c2ccccc12,-9.6%,16.9µM*,-7.6%,5.6%,-1.3%,2.1%
Cc1cccc(C)c1OCC(=O)NCC1COc2ccccc2O1 (stereo unspecified),nt,5.3%,1.9%,nt,-1.5%,-2.1%
COc1cccc(NC(=O)n2ncc3c(C)cccc32)c1,nt,0.169µM*,1.64µM*,nt,0.0891µM*,0.316µM*
Cc1ccc(/C=N\NC(=O)/C(=C\Nc2nccc(C)n2)NC(=O)c2ccccc2)cc1,nt,15.1µM*,-3.1%,nt,-3.7%,-2.4%
O=C(NCCc1ccccc1F)c1cccc2cccnc12,nt,16.9µM*,?,nt,3.16µM*,1.78µM*
COc1cccc([C@@H]2Oc3ccc(Br)cc3C(=O)[C@H]2O)c1,3.1%,nt,nt,?,nt,nt
Cc1cc(NC(=O)COc2ccccc2C)no1,-2.8%,16.9µM*,?,nt,3.16µM*,3.16µM*
COc1ccc(C(=O)Nc2nnc(S(=O)(=O)N3CCCCCC3)s2)cc1OC,nt,?,4.2%,nt,-0.4%,-8.2%
O=C(Nc1ccc(NC(=O)C23CC4CC(CC(C4)C2)C3)cn1)c1ccco1,-7.2%,6.01µM*,2.31µM*,31.5%,1µM*,21.8%
CCCC(=O)Nc1nnc(S(=O)(=O)N2CCCCCC2)s1,nt,10.7µM*!,-3.2%,nt,-1.6%,-1.2%
COc1cccc(/C=C2\SC(=O)N(CC(=O)NC3C=CS(=O)(=O)C3)C2=O)c1 (stereo unspecified),nt,26.9µM*,-7.2%,nt,-3.5%,6.1%
Cc1ccc(C(=O)Nc2nc3ccc(S(C)(=O)=O)cc3s2)o1,12.6µM*,3.01µM*,?,3.98µM*,2.82µM*,2.51µM*
Fc1ccc(CSc2nnc(-c3ccccn3)o2)cc1,nt,10.7µM*,?,nt,1.41µM*,2.24µM*
COC(=O)c1ccc(NC(=O)NC(C)c2c(-n3cccc3)sc(C)c2C)cc1 (stereo unspecified),nt,-2.1%,nt,-1.9%,nt,nt
Cc1cccc(-c2ncc(S(=O)(=O)C(C)(C)C)c(N)n2)c1,nt,?,11.4%,nt,3.98µM*,3.16µM*

# Compound activity (PubChem)
